Laboratory results from PubChem BioAssay.
The source made the active and inactive calls. Unless noted, the rule behind the calls is not given here.

Tests used:
[1] = resazurin metabolic signal in HepG2 cells – cell-based, resazurin fluorescence, 24 h, PK04 Diversity Set, profiling panel (AID 1172); conditions: HepG2 viability, higher = more signal
[2] = budding yeast growth changes without added modifier – OD600, strain BY4716, 24 h, basal condition, primary screen (AID 1173); conditions: S. cerevisiae BY4716 growth, OD600, 24 h; higher = more signal, called active from +8 up or from −8 down
[3] = viability profiling in MM1S myeloma cells – cell-based, resazurin fluorescence, basal, 24 h, PK04 Diversity Set, profiling panel (AID 1174); conditions: higher = more signal, called active from +8 up or from −8 down;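 note: MM1S multiple myeloma cell line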
[4] = target: Dihydroorotate dehydrogenase (quinone), mitochondrial (Plasmodium falciparum (isolate 3D7)) (UniProt Q08210); test: inhibition of P. falciparum DHODH – biochemical, C-terminal His tag, absorbance 600 nm, primary screen (AID 1175); conditions: PfDHODH enzyme, DCIP absorbance 600 nm; higher = more signal, called active from +8 up or from −8 down;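 note: recombinant parasite enzyme with a five histidine tag at its C terminus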
Dihydroorotate dehydrogenase (quinone), mitochondrial (Plasmodium falciparum (isolate 3D7)), sequence (Q08210 whole entry, looked up): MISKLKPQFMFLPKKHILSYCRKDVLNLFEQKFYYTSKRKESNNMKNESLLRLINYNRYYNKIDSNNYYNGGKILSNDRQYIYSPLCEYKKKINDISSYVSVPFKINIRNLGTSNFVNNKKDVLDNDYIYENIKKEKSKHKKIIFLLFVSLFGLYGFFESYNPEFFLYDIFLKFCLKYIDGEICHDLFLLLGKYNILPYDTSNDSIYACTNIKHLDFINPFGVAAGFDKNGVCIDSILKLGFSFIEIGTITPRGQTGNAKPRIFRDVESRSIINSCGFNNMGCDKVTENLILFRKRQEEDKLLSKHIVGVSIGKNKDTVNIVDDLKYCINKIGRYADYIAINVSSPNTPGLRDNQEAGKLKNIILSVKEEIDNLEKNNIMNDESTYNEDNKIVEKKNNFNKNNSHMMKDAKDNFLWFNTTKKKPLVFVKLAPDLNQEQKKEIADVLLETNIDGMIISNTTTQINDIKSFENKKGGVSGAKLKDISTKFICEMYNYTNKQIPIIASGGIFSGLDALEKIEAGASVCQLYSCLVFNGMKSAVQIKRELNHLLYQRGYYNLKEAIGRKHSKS

[5] = inhibition of PAO1 biofilm formation – strain PAO1, LB-PBS medium, absorbance 600 nm, primary screen (AID 1176); conditions: P. aeruginosa PAO1 growth/biofilm, A600, 12 h; higher = more signal
[6] = growth modulation of vineyard yeast isolate – strain RM11-1a, OD600, basal, 24 h, primary screen (AID 1177);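 note: cultures grown under basal conditions with no added stressor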; conditions: S. cerevisiae RM11-1a growth, OD600, 24 h; higher = more signal, called active from +8 up or from −8 down
[7] = growth of efflux-deficient E. coli DRC39 – strain DRC39, OD650, 24 h, E. coli filamentation inducers, primary screen (AID 1178);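 note: growth measured as culture turbidity by optical density at 650 nm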; conditions: E. coli DRC39 acrAB, higher = more signal, called active from +8 up or from −8 down
[8] = growth of efflux-deficient E. coli DRC39 – strain DRC39, OD650, 48 h, E. coli filamentation inducers, primary screen (AID 1179);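 note: screen aims at cell division blockers that make cells filament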; conditions: E. coli DRC39 delta-acrAB growth, higher = more signal, called active from +8 up or from −8 down
[9] = viability profiling in RPMI8226 myeloma cells – cell-based, resazurin fluorescence, basal, 24 h, PK04 Diversity Set, profiling panel (AID 1180); conditions: higher = more signal;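 note: RPMI8826 multiple myeloma cell line at 5000 cells per well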
[10] = target: E3 ubiquitin-protein ligase XIAP (Homo sapiens) (UniProt P98170); test: small molecules binding XIAP protein – biophysical, small-molecule microarray, fluorescence 635 nm, primary screen (AID 1181); conditions: higher = more signal;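 note: score merges 667 nm emission and signal to noise over triplicate slides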
E3 ubiquitin-protein ligase XIAP (Homo sapiens), sequence (P98170 whole entry, looked up, the tested form may be a part): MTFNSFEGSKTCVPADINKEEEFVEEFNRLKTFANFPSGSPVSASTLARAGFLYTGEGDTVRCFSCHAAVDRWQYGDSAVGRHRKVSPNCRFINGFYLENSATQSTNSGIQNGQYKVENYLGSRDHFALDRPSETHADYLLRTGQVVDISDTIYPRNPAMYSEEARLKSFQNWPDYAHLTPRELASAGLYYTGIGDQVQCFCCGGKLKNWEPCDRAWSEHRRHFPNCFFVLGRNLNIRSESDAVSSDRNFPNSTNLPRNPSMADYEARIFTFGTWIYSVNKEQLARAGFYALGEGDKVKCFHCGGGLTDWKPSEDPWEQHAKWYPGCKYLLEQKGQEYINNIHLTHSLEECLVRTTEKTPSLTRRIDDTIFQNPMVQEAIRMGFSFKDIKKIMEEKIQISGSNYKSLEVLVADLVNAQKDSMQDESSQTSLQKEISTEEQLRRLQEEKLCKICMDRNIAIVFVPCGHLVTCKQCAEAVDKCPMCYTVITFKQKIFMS

[11] = tested on: XIP peptide (Xip251-270) binding; test: XIP fragment 251-270 binding compounds – biochemical, small-molecule microarray, fluorescence 635/667 nm, 0.1 µg/mL protein, primary screen (AID 1182); conditions: fluorescent protein binding, 635 nm, higher = more signal, called active from +8 up or from −8 down
XIP peptide (Xip251-270) = test: compounds binding XIP fragment 251-270 – biochemical, small-molecule microarray, fluorescence 635/667 nm, 0.5 µg/mL protein, primary screen (AID 1183); conditions: fluorescence 635 nm, higher = more signal
[12] = blood-stage malaria parasite viability loss – strain 3D7, DAPI fluorescence, 100 nL, primary screen (AID 1184);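 note: parasites grown inside human red blood cells in medium with human serum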; conditions: P. falciparum 3D7 growth, 3 d, higher = more signal
[13] = target: Homeobox protein Hox-A13 (Mus musculus) (UniProt Q62424); test: disruptors of Hoxa13 oligonucleotide interaction – biochemical, fluorescence polarization, labeled oligonucleotide, primary screen (AID 1185); conditions: Hoxa13:DNA binding, 15 min, higher = more signal, called active from +8 up or from −8 down
Homeobox protein Hox-A13 (Mus musculus), sequence (Q62424 whole entry, looked up): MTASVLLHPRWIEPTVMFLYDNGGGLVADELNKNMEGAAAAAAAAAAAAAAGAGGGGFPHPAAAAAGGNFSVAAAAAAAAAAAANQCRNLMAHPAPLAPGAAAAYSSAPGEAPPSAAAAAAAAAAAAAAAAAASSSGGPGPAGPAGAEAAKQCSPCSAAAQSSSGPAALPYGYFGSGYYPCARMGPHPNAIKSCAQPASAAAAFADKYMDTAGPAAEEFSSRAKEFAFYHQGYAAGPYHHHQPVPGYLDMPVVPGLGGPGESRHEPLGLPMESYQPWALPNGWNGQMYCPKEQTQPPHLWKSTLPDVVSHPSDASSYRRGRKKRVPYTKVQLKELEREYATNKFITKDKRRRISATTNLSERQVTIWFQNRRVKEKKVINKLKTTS

[14] = blockers of DNA damage checkpoint Chk1 activation – imaging, HeLa, hydroxyurea, phospho-Chk1 antibody, percent positive cells, primary screen (AID 1186); conditions: hydroxyurea-induced phospho-Chk1 immunofluorescence imaging, higher = more signal
[15] = blockers of DNA damage checkpoint Chk1 activation – imaging, HeLa, hydroxyurea, phospho-Chk1 nuclear intensity, primary screen (AID 1187); conditions: hydroxyurea-induced phospho-Chk1 immunofluorescence imaging, higher = more signal

SMILES	z-score [1]	z-score [2]	z-score [3]	composite z-score [4]	z-score [5]	z-score [6]	z-score [7]	z-score [8]	z-score [9]	composite z-score [10]	composite z-score [11]	composite z-score (XIP peptide (Xip251-270))	z-score [12]	z-score [13]	z-score [14]	z-score [15]
CCCNC(=O)[C@@]1(c2ccc([N+](=O)[O-])cc2)CC(=O)N(C2CCCCC2)[C@@H]1c1ccc(CO)cc1I	-0.455	0.641 (inactive)	-0.606 (inactive)	0.478 (inactive)	0.429 (inactive)	-0.327 (inactive)	0.549 (inactive)	-0.303 (inactive)	-1.18	0.134	0.423 (inactive)	0.845	-1.66	-5.34 (inactive)	-0.0439 (inactive)	0.329 (inactive)
COc1cc2c(cc1OC)CN(C(=O)[C@H]1[C@@H]3C(=O)O[C@@H](c4ccccc4)[C@@H](c4ccccc4)N3[C@@H](c3ccc(OCCO)cc3)[C@]13C(=O)Nc1ccc(C#CC4(O)CCCCCC4)cc13)CC2	0.0686	1.19 (inactive)	0.122 (inactive)	-0.143 (inactive)	2.91 (inactive)	3.28 (inactive)	0.457 (inactive)	1.25 (inactive)	0.378	-0.0011	0.63 (inactive)	0.803	-1.88	2.98 (inactive)	-0.647 (inactive)	-1.2 (inactive)
O=C1OCC=C[C@H]2OC34C=CCN(Cn5nnc6ccccc65)C(=O)[C@H]3N(CCCCCCO)C(=O)[C@@H]4[C@@H]12 (some centres undefined)	-0.214	-0.344 (inactive)	0.0473 (inactive)	-1.32 (inactive)	0.481 (inactive)	-0.91 (inactive)	0.239 (inactive)	0.163 (inactive)	-0.134	0.233	-0.231 (inactive)	-0.714	-0.508	-4.69 (inactive)	0.197 (inactive)	0.521 (inactive)
CC(=O)n1cc(C(O)C2C=CC3C(=O)N(c4ccccc4)C(=O)C3N2Nc2ccccc2)c2ccccc21 (centres undefined)	-1.51	-3.18 (inactive)	-2.12 (inactive)	0.342 (inactive)	0.807 (inactive)	0.127 (inactive)	-0.0484 (inactive)	-0.602 (inactive)	-1.76	0.0297	0.853 (inactive)	-0.515	-0.4	-3.42 (inactive)	0.863 (inactive)	0.355 (inactive)
COc1ccccc1CN1C(=O)c2ccccc2[C@@H](C(=O)NC(C)C)[C@@H]1c1ccc(CO)cc1	1.1	-0.186 (inactive)	1.1 (inactive)	-0.469 (inactive)	-0.963 (inactive)	-0.108 (inactive)	0.686 (inactive)	0.0549 (inactive)	1.17	0.0251	0.0282 (inactive)	0.905	-0.425	-1.9 (inactive)	0.19 (inactive)	0.686 (inactive)
COC(=O)Cn1c(C(=O)N2CCCC2)cc2c1C[C@H]1CN(C(=O)c3ccccc3)[C@@](Cc3ccc(F)cc3)(C(=O)OC)[C@@H]21	0.716	0.702 (inactive)	-1.35 (inactive)	-0.653 (inactive)	0.756 (inactive)	-1.54 (inactive)	-0.132 (inactive)	-0.181 (inactive)	0.303	0.303	0.243 (inactive)	0.513	0.554	-5.15 (inactive)	-1.49 (inactive)	-1.37 (inactive)
NCCCCCCNC(=O)[C@H]1C[C@H]2C(=O)N[C@@H](Cc3ccccc3)C(=O)N2[C@H]1c1ccc(O)cc1	0.614	-0.68 (inactive)	1.58 (inactive)	-1.32 (inactive)	0.118 (inactive)	-1.27 (inactive)	0.279 (inactive)	0.04 (inactive)	1.27	-0.0826	-0.342 (inactive)	0.623	0.171	-3.5 (inactive)	-0.174 (inactive)	0.592 (inactive)
CN(C)CCCCNC(=O)[C@H]1C[C@H]2C(=O)N[C@@H](CCCCN(C)C)C(=O)N2[C@H]1c1cccc(OCCO)c1	1.11	0.427 (inactive)	0.895 (inactive)	-0.493 (inactive)	-1.48 (inactive)	0.807 (inactive)	0.0233 (inactive)	-0.0221 (inactive)	0.45	-0.0559	1.64 (inactive)	0.675	0.649	-3.26 (inactive)	0.368 (inactive)	0.217 (inactive)
C=CC[C@@]12N=C(c3ccc(OCCCO)cc3)O[C@@H]1c1ccccc1N(CCS(=O)(=O)c1ccccc1)C2=O	0.653	0.0618 (inactive)	-1.97 (inactive)	0.0628 (inactive)	-0.251 (inactive)	0.379 (inactive)	0.907 (inactive)	1.6 (inactive)	-1.07	0.0303	2.13 (inactive)	0.767	-2.01	-2.38 (inactive)	-0.641 (inactive)	-0.295 (inactive)
